Reference: PubChem BioAssay (NCI)
This is part of a sample that, as a whole, favours compounds with a hit. Of some 83,000 tested, about 20% had one in any assay.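 For each line, cells grew in 96-well plates with the test compound present at a single concentration for 48 hours.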 The source made the active and inactive calls. How the source made its calls: active means growth percent below 10; inactive means the rest.

The compounds below were run on UACC-62 melanoma (assay: NCI-60 one-dose screen, 48 h (100 = growth as untreated, 0 = no growth, -100 = all killed)). Conditions: 10 µM unless noted.

Row | Structure (SMILES) | growth
1 | Cc1cc2c(c(C)c1Cl)C(=O)/C(=C/c1ccco1)O2 | 88.7% (inactive)
2 | CN(C)CCNc1cc(-c2ccccc2)nc2ccccc12 | -75.9% (active)
3 | COc1ccc(CCN2CCC(CN(C)Cc3cnn(-c4ccccc4)c3)CC2)cc1 | -14.2% (active)
4 | COc1ccc(/C=C/C(=O)c2c(C)nc3ccccc3c2/C=C/c2ccccc2)cc1O | 48.6% (inactive)
5 | Nc1n[nH]c2ccc([C@@H]3Nc4ccc5[nH]ncc5c4[C@H]4[C@H]5CCC(C5)[C@H]43)cc12 | 40.5% (inactive)
6 | O=c1c2cc(F)ccc2sc2c(NCCN3CCCC3)nc3ccccc3c12 | 38.2% (inactive)
7 | COc1ccc2sc(N(Cc3cccnc3)C(=O)c3ccc(C#N)cc3)nc2c1 | 86.9% (inactive)
8 | COC(=O)/C(CCC=C(C)C)=C1\[C@@H](OC(C)=O)C[C@@]2(C)[C@H]1C[C@@H](O)[C@H]1[C@@]3(C)CC[C@H](NC(=O)c4cnccn4)[C@@H](C)[C@@H]3CC[C@@]12C | 86.6% (inactive)
9 | CCOc1ccc(Nc2ccnc3cc(Cl)ccc23)cc1 | 21.9% (inactive)
10 | O=C(Nc1ccsc1C(=O)NC1CCCCC1)c1ccc(F)cc1 | 103% (inactive)
11 | CCn1c(-c2nonc2Nc2ccc(OC)cc2)nc2ccccc21 | 96.2% (inactive)
12 | COc1ccc(/C=C2\N=C(c3ccccc3)N(c3ccc(-c4nc5ccc(C)cc5s4)cc3)C2=O)cc1 | 73.2% (inactive)
13 | CSc1nc2c(c(=O)[nH]1)N=C1c3ccccc3C(=O)C1C(c1ccccc1)N2 (stereo not drawn) | 37.8% (inactive)
14 | CC1(C)CC2(C)OC2C2(C1)N=NC(=Nc1ccccc1)O2 (stereo not drawn) | 73.1% (inactive)
15 | COC(=O)/C(=C\c1c(-c2ccccc2)[nH]c2ccccc12)S(C)(=O)=O | 37.1% (inactive)
16 | O=C(NN1C(=O)CSC1c1ccc(Cl)cc1)c1[nH]c2ccc(F)cc2c1-c1ccccc1 (stereo not drawn) | 48.7% (inactive)
17 | CC(=O)n1cc(-c2c[nH]c3ccccc23)c(-c2ccc(Cl)cc2)n1 | 93.5% (inactive)
18 | O=C(N/N=C/c1ccccc1Cl)C(=O)Nc1cccc(C(F)(F)F)c1 | 91.2% (inactive)
19 | COc1cccc2cc(N(C)c3nc(C)nc4ccsc34)ccc12 | 43.4% (inactive)
20 | O=C(Cn1cc(COc2ncnc3c2cnn3-c2ccccc2)nn1)Nc1cccc2ccccc12 | 83.9% (inactive)

Row | Structure (SMILES) | growth
21 | CCC1=C[C@]2(C3CC(=O)N(c4ccccc4)C3=O)CC(C(C)(C)C)C[C@@H]2[C@@H]2C(=O)N(c3ccccc3)C(=O)[C@H]12 (stereo partly drawn) | 71.9% (inactive)
22 | CCCN1CCN(c2ccc3nc(-c4ccc5nc(-c6cc(OC)ccc6OC)[nH]c5c4)[nH]c3c2)CC1 | 110% (inactive)
23 | COc1ccc2c(c1)C=C1CSCC3=Cc4cc(OC)ccc4OC13O2 | 14.2% (inactive)
24 | COc1ccc(-c2nc(-c3ccccn3)c(-c3ccccn3)n2CC(C)C)cc1OC1CCCC1 | 9.71% (active)
25 | CCN1C(=O)N(CC)C2C1NC(=S)N2/N=C/C=C/c1ccccc1OC (stereo not drawn) | 25.8% (inactive)
26 | O=C(c1nc2ccccc2[nH]1)C1C(c2ccc([N+](=O)[O-])cc2)C2CC3CCCCC3N2[C@@]12C(=O)Nc1cc(Cl)ccc12 (stereo partly drawn) | 20.5% (inactive)
27 | COc1cc(-c2c3c(c(Br)n2Cc2ccccc2)-c2nc(N)sc2CC3)cc(OC)c1OC | 68.3% (inactive)
28 | Cn1c(C(=O)c2cccc3ccccc23)nc2ccccc21 | -27.2% (active)
29 | C1=CC2(C=C1)OC21CCC2(C=CC3(C2)OC3C2CCCCC2)CC1 (stereo not drawn) | 99.7% (inactive)
30 | O=C1/C=C/[C@@H](O)[C@@H]2C[C@@H](O)C[C@H]2/C=C/CCCCO1 | 64.1% (inactive)
31 | CS(=O)(=O)Nc1ccc(C(=O)NC(C(=O)NO)c2ccc(-c3cccc(F)c3)cc2)cc1 (stereo not drawn) | 79% (inactive)
32 | CCN1CCN(c2cc(C)c3cc(NC(=O)c4ccc(OC)c(OC)c4)ccc3n2)CC1 | 27.3% (inactive)
33 | Cc1ccc(OCCCCCCNCCO)c(C)c1 | -42% (active)
34 | CCOc1ccc2nc(C)cc(Nc3ccc(Br)cc3)c2c1 | 103% (inactive)
35 | Cn1c2c(c(=O)[nH]c1=O)NC1=C(C(=O)c3ccccc31)C1(C=C(O)c3ccccc31)N2 (stereo not drawn) | 116% (inactive)
36 | CC(C)(C)c1ccc(C2CC(=O)C3=C(C2)Nc2ccccc2N(C(=O)c2ccccc2Cl)C3c2ccc(F)cc2)cc1 (stereo not drawn) | -53.8% (active)
37 | Oc1ccc(-c2nc(-c3ccc4oc5ccc(-c6[nH]c(-c7ccc(O)cc7)nc6-c6ccccc6)cc5c4c3)c(-c3ccccc3)[nH]2)cc1 | 49.9% (inactive)
38 | CN(CCc1ccccc1)C(=S)N(C(=O)c1ccc([N+](=O)[O-])cc1)c1ccc(Cl)cc1 | 92% (inactive)
39 | Nc1no[n+]([O-])c1-c1nnc2c(n1)-c1ccccc1C2=O | 64.3% (inactive)

The compounds below were run on LOX IMVI melanoma in the same assay as above. Conditions: 10 µM unless noted.

Row | Structure (SMILES) | growth
40 | Cc1cc2c(c(C)c1Cl)C(=O)/C(=C/c1ccco1)O2 | 93% (inactive)
41 | CN(C)CCNc1cc(-c2ccccc2)nc2ccccc12 | -84% (active)
42 | COc1ccc(CCN2CCC(CN(C)Cc3cnn(-c4ccccc4)c3)CC2)cc1 | 2.01% (active)
43 | COc1ccc(/C=C/C(=O)c2c(C)nc3ccccc3c2/C=C/c2ccccc2)cc1O | 33% (inactive)
44 | Nc1n[nH]c2ccc([C@@H]3Nc4ccc5[nH]ncc5c4[C@H]4[C@H]5CCC(C5)[C@H]43)cc12 | 14.7% (inactive)
45 | O=c1c2cc(F)ccc2sc2c(NCCN3CCCC3)nc3ccccc3c12 | 28.4% (inactive)
46 | COc1ccc2sc(N(Cc3cccnc3)C(=O)c3ccc(C#N)cc3)nc2c1 | 75.9% (inactive)
47 | COC(=O)/C(CCC=C(C)C)=C1\[C@@H](OC(C)=O)C[C@@]2(C)[C@H]1C[C@@H](O)[C@H]1[C@@]3(C)CC[C@H](NC(=O)c4cnccn4)[C@@H](C)[C@@H]3CC[C@@]12C | 93.5% (inactive)
48 | CCOc1ccc(Nc2ccnc3cc(Cl)ccc23)cc1 | -22.3% (active)
49 | O=C(Nc1ccsc1C(=O)NC1CCCCC1)c1ccc(F)cc1 | 97.7% (inactive)
50 | CCn1c(-c2nonc2Nc2ccc(OC)cc2)nc2ccccc21 | 107% (inactive)
51 | COc1ccc(/C=C2\N=C(c3ccccc3)N(c3ccc(-c4nc5ccc(C)cc5s4)cc3)C2=O)cc1 | 98.2% (inactive)
52 | CSc1nc2c(c(=O)[nH]1)N=C1c3ccccc3C(=O)C1C(c1ccccc1)N2 (stereo not drawn) | 51.9% (inactive)
53 | CC1(C)CC2(C)OC2C2(C1)N=NC(=Nc1ccccc1)O2 (stereo not drawn) | -51.9% (active)
54 | COC(=O)/C(=C\c1c(-c2ccccc2)[nH]c2ccccc12)S(C)(=O)=O | 45.1% (inactive)
55 | O=C(NN1C(=O)CSC1c1ccc(Cl)cc1)c1[nH]c2ccc(F)cc2c1-c1ccccc1 (stereo not drawn) | 60.9% (inactive)
56 | CC(=O)n1cc(-c2c[nH]c3ccccc23)c(-c2ccc(Cl)cc2)n1 | 86.8% (inactive)
57 | O=C(N/N=C/c1ccccc1Cl)C(=O)Nc1cccc(C(F)(F)F)c1 | 94.9% (inactive)
58 | COc1cccc2cc(N(C)c3nc(C)nc4ccsc34)ccc12 | 16.3% (inactive)
59 | O=C(Cn1cc(COc2ncnc3c2cnn3-c2ccccc2)nn1)Nc1cccc2ccccc12 | 97.5% (inactive)

Row | Structure (SMILES) | growth
60 | CCC1=C[C@]2(C3CC(=O)N(c4ccccc4)C3=O)CC(C(C)(C)C)C[C@@H]2[C@@H]2C(=O)N(c3ccccc3)C(=O)[C@H]12 (stereo partly drawn) | 93.1% (inactive)
61 | CCCN1CCN(c2ccc3nc(-c4ccc5nc(-c6cc(OC)ccc6OC)[nH]c5c4)[nH]c3c2)CC1 | -83.3% (active)
62 | COc1ccc2c(c1)C=C1CSCC3=Cc4cc(OC)ccc4OC13O2 | 24.1% (inactive)
63 | COc1ccc(-c2nc(-c3ccccn3)c(-c3ccccn3)n2CC(C)C)cc1OC1CCCC1 | 20.8% (inactive)
64 | CCN1C(=O)N(CC)C2C1NC(=S)N2/N=C/C=C/c1ccccc1OC (stereo not drawn) | 21.1% (inactive)
65 | O=C(c1nc2ccccc2[nH]1)C1C(c2ccc([N+](=O)[O-])cc2)C2CC3CCCCC3N2[C@@]12C(=O)Nc1cc(Cl)ccc12 (stereo partly drawn) | 25.1% (inactive)
66 | COc1cc(-c2c3c(c(Br)n2Cc2ccccc2)-c2nc(N)sc2CC3)cc(OC)c1OC | 87.5% (inactive)
67 | Cn1c(C(=O)c2cccc3ccccc23)nc2ccccc21 | 2.82% (active)
68 | C1=CC2(C=C1)OC21CCC2(C=CC3(C2)OC3C2CCCCC2)CC1 (stereo not drawn) | 92.5% (inactive)
69 | O=C1/C=C/[C@@H](O)[C@@H]2C[C@@H](O)C[C@H]2/C=C/CCCCO1 | 1.64% (active)
70 | CS(=O)(=O)Nc1ccc(C(=O)NC(C(=O)NO)c2ccc(-c3cccc(F)c3)cc2)cc1 (stereo not drawn) | 44.8% (inactive)
71 | CCN1CCN(c2cc(C)c3cc(NC(=O)c4ccc(OC)c(OC)c4)ccc3n2)CC1 | 33.4% (inactive)
72 | Cc1ccc(OCCCCCCNCCO)c(C)c1 | -1.77% (active)
73 | CCOc1ccc2nc(C)cc(Nc3ccc(Br)cc3)c2c1 | 106% (inactive)
74 | Cn1c2c(c(=O)[nH]c1=O)NC1=C(C(=O)c3ccccc31)C1(C=C(O)c3ccccc31)N2 (stereo not drawn) | 94.1% (inactive)
75 | CC(C)(C)c1ccc(C2CC(=O)C3=C(C2)Nc2ccccc2N(C(=O)c2ccccc2Cl)C3c2ccc(F)cc2)cc1 (stereo not drawn) | -11.8% (active)
76 | Oc1ccc(-c2nc(-c3ccc4oc5ccc(-c6[nH]c(-c7ccc(O)cc7)nc6-c6ccccc6)cc5c4c3)c(-c3ccccc3)[nH]2)cc1 | 67.5% (inactive)
77 | CN(CCc1ccccc1)C(=S)N(C(=O)c1ccc([N+](=O)[O-])cc1)c1ccc(Cl)cc1 | 61.3% (inactive)
78 | Nc1no[n+]([O-])c1-c1nnc2c(n1)-c1ccccc1C2=O | 27.5% (inactive)
